Screening data: PubChem, The Scripps Research Institute Molecular Screening Center
Hits are enriched below; roughly 1.6% of the tested compounds scored in any of these assays.
HTR5A ag – HTR5A agonists in luminescence cell assay, primary screen, counter-screen for OPRM1-OPRD1 heterodimer agonist project, full-deck HTS. activation, % at 9.3 µM. 0.61% of 340,000 active. cell-based; in the data active = activation mostly above about 9.5%, no sharp cut-off; inactive = mostly below about 7.6%
MOR-DOR ag-1 – agonists of OPRM1-OPRD1 heterodimerization, primary screen, cell-based, luminescence | 0.3% of 340,000 active | AID 504326, 2011 | cells | Mu-type opioid receptor (Homo sapiens) + Delta-type opioid receptor (Homo sapiens), … | activation, % at 9.3 µM
OPRM1-OPRD1 inv – inverse agonists of MOR-DOR heterodimerization, primary screen, cell-based, luminescence | Mu-type opioid receptor (Homo sapiens) + Delta-type opioid receptor (Homo sapiens), … | inhibition, % at 9.3 µM | AID 504357, 2011 | cell-based MOR-DOR heterodimer luminescence, inverse agonism | 0.21% of 340,000 active; in the data active = inhibition above about 22%, passing the limit was not always enough
HTR5A inv ctr – HTR5A inverse agonists in luminescence cell assay, primary screen, counter-screen for OPRM1-OPRD1 heterodimer inverse agonist project, full-deck HTS; 5-hydroxytryptamine receptor 5A (Homo sapiens), P47898; HTR5A cell line, inverse agonism; inhibition, % at 9.3 µM; 0.083% of 340,000 active; AID 504634, 2011; in the data active = inhibition mostly above about 23%, no sharp cut-off; inactive = mostly below about 18%
HTR2A ag – mouse Htr2a agonists via beta-arrestin recruitment, primary screen, cell-based, luminescence. CHO-K1 mHTR2A beta-arrestin complementation; percent of 30 µM serotonin response. activation, % at 7.6 µM. 0.66% of 360,000 active. 5-hydroxytryptamine receptor 2A (Mus musculus), P35363. AID 624169, 2012;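 active = activation above a run cutoff, the mean activation of all tested compounds plus 3 SD, cut at about 14% in these data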
Target sequence (P35363 whole entry, looked up): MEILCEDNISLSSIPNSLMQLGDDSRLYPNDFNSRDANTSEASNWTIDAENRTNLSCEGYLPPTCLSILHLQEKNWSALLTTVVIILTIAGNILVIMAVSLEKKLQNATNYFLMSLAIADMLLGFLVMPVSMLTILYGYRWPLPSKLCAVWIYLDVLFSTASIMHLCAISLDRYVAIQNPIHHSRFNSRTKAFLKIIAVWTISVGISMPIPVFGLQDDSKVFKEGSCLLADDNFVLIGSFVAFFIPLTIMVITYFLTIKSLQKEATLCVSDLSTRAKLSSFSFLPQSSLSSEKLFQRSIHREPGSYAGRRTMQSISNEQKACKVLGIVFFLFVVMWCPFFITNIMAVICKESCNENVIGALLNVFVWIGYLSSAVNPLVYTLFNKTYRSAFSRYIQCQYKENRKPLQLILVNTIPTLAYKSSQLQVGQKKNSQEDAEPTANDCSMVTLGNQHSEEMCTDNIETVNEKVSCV
MOR-DOR ag-2 – OPRM1-OPRD1 heterodimerization promoters, counter-screen for HTR5A agonist project, cell-based, luminescence | AID 504913, 2011 | activation, % at 9.3 µM | 13% of 800 active | U2OS counter-screen cells, complementation luminescence, 3 h | shares compounds with HTR5A ag
HTR5A ag confirm – HTR5A agonists, retest of hits, confirmation, cell-based, luminescence; 17% of 800 active; activation, % at 9.3 µM; shares compounds with HTR5A ag; HTR5A agonist cell assay; AID 504915, 2011; in the data active = activation above about 17%
Large screens that a line does not name were inactive (follow-up assays come after a bar, where shown); ! = a repeat was not active. Rule as the data show it, unless noted: active = activation above about 18%; inactive = the rest.

Cc1cc([N+](=O)[O-])cc2ncccc12	none
CNC(=O)CCCCC(=O)N/N=C/c1ccc(Cl)cc1Cl	HTR5A ag 15 | MOR-DOR ag-2 31 | HTR5A ag confirm inactive
COC(=O)C[C@H]1CC[C@H](NC(=O)Nc2ccccc2)[C@@H](CO)O1	none (no result: HTR5A ag, MOR-DOR ag-1, OPRM1-OPRD1 inv, HTR5A inv ctr)
O=C(NC1CCCCC1)OC1CC2CC1[C@H]1CCCCN1C2=O (stereo partly drawn)	none (no result: HTR5A ag, MOR-DOR ag-1, OPRM1-OPRD1 inv, HTR5A inv ctr)
CC(=O)Nc1ccc(C(=O)N/C(=C/c2ccccc2)C(=O)Nc2cccc(C(=O)O)c2)cc1	none
Cc1nc(NC(=O)/C=C/c2ccccc2)sc1C(=O)Nc1ccc(Cl)cc1	HTR5A ag 17.1 | MOR-DOR ag-2 inactive | HTR5A ag confirm inactive
COC(=O)c1c(C(=O)OC)c2n(c1C)Cc1ccccc1C2	HTR5A ag 15.4 | MOR-DOR ag-2 inactive | HTR5A ag confirm inactive
O=S1(=O)CC(N2CCCC2)CN1Cc1cn(Cc2ccccc2)nn1 (stereo not drawn)	none (no result: HTR5A ag, MOR-DOR ag-1, OPRM1-OPRD1 inv, HTR5A inv ctr)
OC(Cc1ccccc1Br)c1ncc(-c2ccc(Cl)cc2)[nH]1 (stereo not drawn)	none (no result: HTR5A ag, MOR-DOR ag-1, OPRM1-OPRD1 inv, HTR5A inv ctr)
O=C(CSC1=NCCN1)Nc1cccc(C(F)(F)F)c1	HTR5A ag 22.9 | MOR-DOR ag-2 23.5 | HTR5A ag confirm inactive
Cc1cc(=O)[nH]c(N/N=C/c2c[nH]c3ccccc23)n1	HTR5A ag 23.6 | MOR-DOR ag-2 inactive | HTR5A ag confirm 46.1
CCOC(=O)[C@]12CCCC=C1N(CCC1=CCCCC1)C(=O)[C@H](CC(=O)NCCCN1CCCC1=O)C2	none (no result: HTR5A ag, MOR-DOR ag-1, OPRM1-OPRD1 inv, HTR5A inv ctr)
Cc1cccc2c(=O)n3c(cc12)-c1[nH]c2ccccc2c1CC3	HTR5A ag 14.8 | MOR-DOR ag-2 inactive | HTR5A ag confirm inactive
Cc1ccc(Cn2c(=N)n(CC(=O)c3ccccc3)c3ccccc32)cc1	HTR5A ag 21.4 | MOR-DOR ag-2 inactive | HTR5A ag confirm inactive
O=C1NC(Cc2ccccc2)c2nc3ccc(F)cc3c(=O)n2-c2cc3ccccc3cc21 (stereo not drawn)	none (no result: HTR5A ag, MOR-DOR ag-1, OPRM1-OPRD1 inv, HTR5A inv ctr)
CC1CCC(C(C)C)C(OC(=O)COC(=O)c2ccc(N)cc2)C1 (stereo not drawn)	none
C/C(=C\C(=O)c1ccccc1)Nc1ccc(O)cc1	none
CC1(C(=O)NS(=O)(=O)Cc2ccccc2C(F)(F)F)CCN1C(=O)C/C=C/c1ccccc1 (stereo not drawn)	none (no result: HTR5A ag, MOR-DOR ag-1, OPRM1-OPRD1 inv, HTR5A inv ctr)
Oc1c(C(c2cccs2)N2CCN(c3cccc(Cl)c3)CC2)sc2ncnn12 (stereo not drawn)	HTR5A ag 17.5 | MOR-DOR ag-2 inactive | HTR5A ag confirm inactive
COc1ccc(S(=O)(=O)N(CC(=O)NCc2ccco2)c2ccccc2OC)cc1	HTR5A ag 17 | MOR-DOR ag-2 inactive | HTR5A ag confirm inactive
COc1ccc2[nH]c(C)c(CCNC(=S)Nc3cccc(C)c3)c2c1	none
Cc1cccc([C@@H](NC(=O)OC(C)(C)C)C(=O)OC(C)(C)C)c1	none
CC1CCC(C(C)C)C(OC(=O)Cn2c(-c3ccc(Br)cc3)[n+](C)c3ccccc32)C1 (stereo not drawn)	HTR5A ag 16.5 | MOR-DOR ag-2 50.3! | HTR5A ag confirm inactive
COc1ccc(NC(=O)NCCN2CCN(c3cccc(Cl)c3)CC2)cc1	HTR5A ag 19 | MOR-DOR ag-2 inactive | HTR5A ag confirm 23
C/C(=N\NC(=O)c1ccccc1O)c1ccc(Br)s1	HTR5A ag 14.8 | MOR-DOR ag-2 inactive | HTR5A ag confirm 27.9
O=C(CN1CCN(Cc2ccc(F)cc2Cl)C1=O)NCCc1ccccc1	HTR5A ag 15.6 | MOR-DOR ag-2 inactive | HTR5A ag confirm inactive
COc1ccc(C(CCN2CCCC(C)C2)c2c(OC)cc(OC)c3c(-c4ccccc4)cc(=O)oc23)cc1 (stereo not drawn)	HTR5A ag 22.6 | MOR-DOR ag-2 inactive | HTR5A ag confirm inactive
Cc1nc(NC(=O)CSc2ccc(-c3nc4ccccc4[nH]3)cn2)sc1C	HTR5A ag 17.5 | MOR-DOR ag-2 inactive | HTR5A ag confirm inactive
COC(=O)c1ccc(NC(=O)COc2cccc3c2OC(C)(C)C3)cc1	HTR5A ag 39.8 | MOR-DOR ag-2 inactive | HTR5A ag confirm 43.8
c1ccc(Cc2nnc(-c3ccccc3)o2)cc1	HTR5A ag 16.2 | MOR-DOR ag-2 inactive | HTR5A ag confirm inactive
COc1ccc(-c2cn[nH]c2-c2ccc(OCc3ccccc3)cc2O)cc1	none
CCC(=NNC(=O)c1ccc2c(c1)nc(C)n2CC)c1cc(F)ccc1O	HTR5A ag 18.4 | MOR-DOR ag-2 inactive | HTR5A ag confirm inactive
O=C(COc1ccccc1)Nc1ccc(-c2nnc(-c3ccco3)o2)cc1	HTR5A ag 15.7 | MOR-DOR ag-2 inactive | HTR5A ag confirm inactive
O=C(O)/C=C/C(=O)Nc1ccc(C2(c3ccc(NC(=O)/C=C/C(=O)O)cc3)c3ccccc3-c3ccccc32)cc1	HTR5A ag 26.4 | MOR-DOR ag-2 inactive | HTR5A ag confirm inactive
CCCc1c(-c2ccc(F)cc2F)ncn1Cc1ccccc1OC	none (no result: HTR5A ag, MOR-DOR ag-1, OPRM1-OPRD1 inv, HTR5A inv ctr)
Cc1csc2ncnc(N3CCN(C(=S)Nc4ccc(C(F)(F)F)cc4)CC3)c12	none (no result: HTR5A ag, MOR-DOR ag-1, OPRM1-OPRD1 inv, HTR5A inv ctr)
CC(C)C[C@H](NC(=O)N1CC(=O)Nc2ccccc21)C(=O)N[C@@H](Cc1c[nH]c2ccccc12)C(=O)O	HTR5A ag 39.8 | MOR-DOR ag-2 inactive | HTR5A ag confirm inactive
O=C1C(Cc2ccccc2)Nc2ncnc(N3CCOCC3)c2N1Cc1ccc(Cl)cc1 (stereo not drawn)	none
COc1ccc(CSCC(=O)N/N=C/c2ccccc2OCc2ccccc2)cc1	HTR5A ag 21.9 | MOR-DOR ag-2 inactive | HTR5A ag confirm inactive
C=CCNC(=O)c1onc(CSc2ccc(F)cc2)c1C(=O)NCC=C	HTR5A ag 22.0 | MOR-DOR ag-2 inactive | HTR5A ag confirm inactive
Oc1ccc(-c2csc(-c3c[nH]c4ccccc34)n2)c(O)c1	HTR5A ag 27 | MOR-DOR ag-2 inactive | HTR5A ag confirm 26
CCN1CCN(C(CNS(=O)(=O)c2ccc(Cl)cc2)c2cccnc2)CC1 (stereo not drawn)	none
O=[n+]1c2c(n([O-])c3cc(F)c(N4CCCC4)cc31)CCCC2	HTR5A ag 14.9 | MOR-DOR ag-2 inactive | HTR5A ag confirm 40.0
O=C(C1CCCCC1)N1C[C@@H](O)[C@H](n2cc(-c3ccc(F)cc3)nn2)C[C@@H]1c1ccc(Cl)cc1	none (no result: HTR5A ag, MOR-DOR ag-1, OPRM1-OPRD1 inv, HTR5A inv ctr)
CCN(Cc1ccccc1)c1cc2c(c3c1ccn3C)C1CCC2C1 (stereo not drawn)	none (no result: HTR5A ag, MOR-DOR ag-1, OPRM1-OPRD1 inv, HTR5A inv ctr)
CCCCCCCCCn1c2c(c(=N)c3c1CCC3)CCC2	HTR5A ag 25.2 | MOR-DOR ag-2 inactive | HTR5A ag confirm inactive
